Rows were chosen to be rich in hits. Some 17% of all compounds tested hit in one or more screens of this group.
HepG2 tox: kills HepG2 cells in TGF-b inhibitor counter-screen; Potency, µM (top dose mostly 46.1 µM), without a hit: top-dose activity change, negative = cytotoxicity, most hits filed as cytotoxic; AID 588856; HepG2 CAGA-GFP viability, ATP luminescence, 18 h; 410,000 tested, 0.76% active
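HepG2 CAGA-GFP cells (1000/well, DMEM with 1% FBS) received compound, then TGF-beta at 500 pg/mL final, and were incubated 18 hours at 37 degrees C. Viability was read by CellTiter-Glo luminescence. Media-only wells were set as complete cell-killing and DMSO as no toxicity.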
TGFb SMAD3 inh: TGF-b pathway inhibition; HepG2 CAGA-GFP TGF-b/SMAD3 reporter, GFP fluorescence, 18 h; TGF-beta stimulated, 500 pg/mL final; Potency, µM (titrated, usually from 46.1 µM), without a hit: at the highest dose activity, negative = inhibition, hits mostly inhibitors; 410,000 tested, 1.2% active; AID 588855; also: % is scaled to controls: 0 for no effect and ±100 for the full control effect; nearly all actives have a fitted effect of over 65% in size
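Read-out: total well GFP (ex488/em500-530) summed from mean per-cell fluorescence. Cells: HEPG2 CAGA-GFP, 1% FBS DMEM, 18 h at 37 degrees C with 500 pg/mL final TGF-beta. Unstimulated wells served as the full-inhibition control; stimulated DMSO wells = 0%.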
HT1080-NT tox: kills 2HG-producing HT-1080-NT fibrosarcoma cells | Potency, µM (titrated, usually from 46.1 µM), inactives show at the top dose activity, negative = less viability, hits mostly cytotoxic | 360,000 tested, 1.6% active | AID 686970 | HT-1080-NT fibrosarcoma viability, CellTiter-Glo ATP luminescence, 48 h;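 also: NT is the 2HG producing partner of a matched IDH1 knockdown line; 0% = DMSO-treated cells and -100% = media-only wells without cells; nearly all actives have a fitted effect of over 55% in size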
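Read-out is CellTiter-Glo luminescence after 10 minutes at room temperature, following 48 hours' compound treatment of HT-1080-NT cells (750 cells/well, RPMI, 5% FBS, 37 degrees C).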
TDP1 cell CPT: DT40-hTDP1 cell growth loss with CPT | chicken DT40 Tdp1-/-;hTDP1 cells + 20 nM CPT, ATP luminescence, 48 h | Potency, µM (titrated, usually from 46.2 µM), for the others: at the top dose activity change, negative = growth inhibition, most hits filed as inhibitors | 420,000 tested, 12% active | AID 686979; also: % is scaled to controls: 0 for no effect and ±100 for the full control effect; nearly all actives have a fitted effect of over 55% in size
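Cell growth measured by CellTiter-Glo luminescence after a minimum 48 h, 37 C compound exposure with 20 nM CPT in Tdp1-knockout DT40 cells stably expressing hTDP1, seeded 400/well; qHTS titration format.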
DT40 TDP1 no CPT: qHTS for Inhibitors of human tyrosyl-DNA phosphodiesterase 1 (TDP1): qHTS in cells in absence of CPT; Potency, µM (titrated, usually from 46.2 µM), for inactives: top-dose activity change, negative = growth inhibition, most hits filed as inhibitors; AID 686978, 2013; DT40 Tdp1-/- hTDP1 cells, no CPT, ATP luminescence, 48 h; 420,000 tested, 15% active; also: % is scaled to controls: 0 for no effect and ±100 for the full control effect; nearly all actives have a fitted effect of over 55% in size
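A cellular qHTS used chicken DT40 cells lacking endogenous Tdp1 but carrying stably transfected human TDP1. Compounds were applied without camptothecin, and cell growth kinetics were judged by ATP-dependent luminescence after ≥48 hr.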
HT1080 IDH1KD tx: kills HT-1080 cells with IDH1 knockdown; Potency, µM (doses to about 46.1 µM), inactives show top-dose activity, negative = toxicity, hits mostly cytotoxic; 360,000 tested, 2% active; HT-1080 IDH1 knockdown viability, ATP luminescence, 48 h; AID 686971;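 also: 0% = DMSO wells and -100% = cell-free medium wells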
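Viability of IDH1-knockdown HT-1080 fibrosarcoma cells was assessed by CellTiter-Glo after 48 h at 37 °C with titrated compound; concentration-effect curves were classified by fit quality and response size.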
Starred values were filed as active, the others as inactive; [ ] = dose if it differs, or a comment. Calls follow the shape of the dose curve; as a rule, active = well fitted curve in the direction sought with a large enough effect; inconclusive = small, poorly fitted or top-dose-only effect, or another doubt; inactive = no such curve, though single readings can be large; an effect the other way counts as inactive or inconclusive. Potency is read from the fitted curve at half-maximal effect.

`O=C(NCc1ccncc1)C1CCCN(S(=O)(=O)c2cc(Cl)ccc2Cl)C1` (stereo unspecified) gave HepG2 tox 0%, TGFb SMAD3 inh -21%, HT1080-NT tox -20%, TDP1 cell CPT inconclusive, DT40 TDP1 no CPT 16µM* and HT1080 IDH1KD tx -2%.
CN(C(=O)c1cccc(NC(=O)Cc2cccc(NC(=O)C3CCCN(C(=O)c4ccccc4)C3)c2)c1)C1CCC1 (stereo unspecified) was read as HepG2 tox -16%, TGFb SMAD3 inh inconclusive, HT1080-NT tox 4%, TDP1 cell CPT inconclusive, DT40 TDP1 no CPT inconclusive and HT1080 IDH1KD tx 6%.
Screening COc1ccccc1CNC(=O)C1CCN(c2nnc(C)c3c(C)n(-c4ccccc4)nc23)CC1 returned HepG2 tox -19%, TDP1 cell CPT 16% and DT40 TDP1 no CPT -22%.
For COc1cccc(CC(=O)Nc2nc(C)cs2)c1 the results were HepG2 tox -29%, TGFb SMAD3 inh 7%, HT1080-NT tox inconclusive, TDP1 cell CPT -22%, DT40 TDP1 no CPT -12% and HT1080 IDH1KD tx -2%.
Cc1[nH]n(-c2ccc([N+](=O)[O-])cc2)c(=O)c1C=NCCN1CCN(C(=O)c2cccc(F)c2)CC1 was read as HepG2 tox 7.9µM*, TGFb SMAD3 inh 11%, HT1080-NT tox 18µM*, TDP1 cell CPT 15µM*, DT40 TDP1 no CPT 9.2µM* and HT1080 IDH1KD tx 16µM*.
Screening CN(CC(=O)Nc1ccccc1C(=O)NC1CC1)Cc1ccco1 returned HepG2 tox 3%, TGFb SMAD3 inh -1%, HT1080-NT tox -6%[9.24 µM], TDP1 cell CPT -3%, DT40 TDP1 no CPT 2% and HT1080 IDH1KD tx 2%.
Screening C=CCn1c(C)c(C(C)=O)c(N2CCN(C(c3ccccc3)c3ccccc3)CC2)nc1=S returned HepG2 tox -24%, TGFb SMAD3 inh inconclusive, HT1080-NT tox 0%, TDP1 cell CPT inconclusive, DT40 TDP1 no CPT 23µM* and HT1080 IDH1KD tx 2%.
Screening O=C(Nc1ccc(OCc2cc(=O)n3c4c(sc3n2)CCCC4)cc1)c1cccc(F)c1 returned HepG2 tox -5%, TGFb SMAD3 inh 0%, TDP1 cell CPT inconclusive and DT40 TDP1 no CPT inconclusive.
`CCOC(=O)CSc1cc(-c2ccccc2)nc2ncnn12` gave HepG2 tox -49%, TGFb SMAD3 inh -25%, HT1080-NT tox inconclusive, TDP1 cell CPT -9%, DT40 TDP1 no CPT inconclusive and HT1080 IDH1KD tx 18µM*.
`CCc1ccc(NC(=O)C2CCCN(S(=O)(=O)c3cccnc3)C2)cc1` (stereo unspecified) gave HepG2 tox -18%, TGFb SMAD3 inh -1%, HT1080-NT tox inconclusive, TDP1 cell CPT inconclusive, DT40 TDP1 no CPT inconclusive and HT1080 IDH1KD tx -15%.
Screening Cc1cnn(-c2cc(N/N=C/c3ccccc3Cl)ncn2)c1 returned HepG2 tox -9%, TGFb SMAD3 inh 10%, HT1080-NT tox 0%, TDP1 cell CPT inconclusive, DT40 TDP1 no CPT inconclusive and HT1080 IDH1KD tx -3%.
For CCOc1cc(CNC(=O)c2ccc3c(c2)NC(=O)C2CCCCN32)cc(OCC)c1OCC (stereo unspecified) the results were HepG2 tox -21%, TGFb SMAD3 inh -4%, TDP1 cell CPT 18µM* and DT40 TDP1 no CPT inconclusive.
Screening COc1ccc(-c2csc(NC(=O)C3CSC4(C)CCC(=O)N34)n2)cc1 (stereo unspecified) returned HepG2 tox 0%, TGFb SMAD3 inh 1%, HT1080-NT tox 10%, TDP1 cell CPT -5%, DT40 TDP1 no CPT 0% and HT1080 IDH1KD tx 5%.
Screening O=C(NCCc1ccccc1)C1CCCN(c2cnccn2)C1 (stereo unspecified) returned HepG2 tox -7%, TGFb SMAD3 inh -9%, HT1080-NT tox 0%, TDP1 cell CPT -3%, DT40 TDP1 no CPT -11% and HT1080 IDH1KD tx 1%.
`COc1ccccc1NC(=O)N(C)C[C@H]1Oc2ncc(C#CCN(C)C)cc2C(=O)N([C@H](C)CO)C[C@H]1C` gave HepG2 tox -22%, TGFb SMAD3 inh -7%, HT1080-NT tox 0%, TDP1 cell CPT -7%, DT40 TDP1 no CPT -17% and HT1080 IDH1KD tx -1%.
`O=C(CC1N=C2c3ccccc3N=C(SCc3cccc(Cl)c3)N2C1=O)NC1CCCCC1` (stereo unspecified) gave HepG2 tox -30%, TGFb SMAD3 inh inconclusive, TDP1 cell CPT 16µM* and DT40 TDP1 no CPT 18µM*.
Screening CCOc1cc(CNCCO)cc(Br)c1OCc1ccc(Cl)cc1 returned HepG2 tox -110%, TGFb SMAD3 inh inconclusive, HT1080-NT tox inconclusive, TDP1 cell CPT 26µM*, DT40 TDP1 no CPT inconclusive and HT1080 IDH1KD tx inconclusive.
CCOc1ccc(S(=O)(=O)N2CCC(C(=O)NCc3ccncc3)CC2)cc1C was read as HepG2 tox 3%, TGFb SMAD3 inh 3%, HT1080-NT tox -2%, TDP1 cell CPT -10%, DT40 TDP1 no CPT -10% and HT1080 IDH1KD tx -10%.
COc1cc(CNCCO)cc(Br)c1OCc1cccs1 was read as HepG2 tox -38%, TGFb SMAD3 inh -14%, HT1080-NT tox inconclusive, TDP1 cell CPT -17%, DT40 TDP1 no CPT 29µM* and HT1080 IDH1KD tx -27%.
`O=C(CSc1cn(CCNC(=O)c2ccccc2F)c2ccccc12)Nc1ccc2c(c1)OCCO2` gave HepG2 tox -3%, TGFb SMAD3 inh inconclusive, TDP1 cell CPT 23µM* and DT40 TDP1 no CPT 16µM*.
COC(=O)c1nn(-c2ccc(OC)cc2)c(=O)c2c(N)sc(C)c12 was read as HepG2 tox -1%, TGFb SMAD3 inh 12%, HT1080-NT tox 7%, TDP1 cell CPT 23µM*, DT40 TDP1 no CPT 16µM* and HT1080 IDH1KD tx 10%.
Screening Cc1nn(-c2ccccc2)c2c1cc1c(=O)n(C)c(=O)nc-1n2-c1cccc(Cl)c1 returned HepG2 tox -5%, TGFb SMAD3 inh -7%, TDP1 cell CPT 0% and DT40 TDP1 no CPT -23%.
